# This is one part of a sample in which hits are shown more often than they occur.
# Dicer inh: blocks human Dicer maturation of pre-miR-21 | Q9UPY3 | cat-ELCCA pre-miR-21 Dicer processing, chemiluminescence; active compounds read high | z-score at 25 µM | 47,000 tested, 6% active | AID 1347074; in the data active = z-score above about 3, passing the limit was not always enough;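 also: higher signal means more uncleaved substrate so more Dicer inhibition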
# Target sequence (Q9UPY3 whole entry, looked up): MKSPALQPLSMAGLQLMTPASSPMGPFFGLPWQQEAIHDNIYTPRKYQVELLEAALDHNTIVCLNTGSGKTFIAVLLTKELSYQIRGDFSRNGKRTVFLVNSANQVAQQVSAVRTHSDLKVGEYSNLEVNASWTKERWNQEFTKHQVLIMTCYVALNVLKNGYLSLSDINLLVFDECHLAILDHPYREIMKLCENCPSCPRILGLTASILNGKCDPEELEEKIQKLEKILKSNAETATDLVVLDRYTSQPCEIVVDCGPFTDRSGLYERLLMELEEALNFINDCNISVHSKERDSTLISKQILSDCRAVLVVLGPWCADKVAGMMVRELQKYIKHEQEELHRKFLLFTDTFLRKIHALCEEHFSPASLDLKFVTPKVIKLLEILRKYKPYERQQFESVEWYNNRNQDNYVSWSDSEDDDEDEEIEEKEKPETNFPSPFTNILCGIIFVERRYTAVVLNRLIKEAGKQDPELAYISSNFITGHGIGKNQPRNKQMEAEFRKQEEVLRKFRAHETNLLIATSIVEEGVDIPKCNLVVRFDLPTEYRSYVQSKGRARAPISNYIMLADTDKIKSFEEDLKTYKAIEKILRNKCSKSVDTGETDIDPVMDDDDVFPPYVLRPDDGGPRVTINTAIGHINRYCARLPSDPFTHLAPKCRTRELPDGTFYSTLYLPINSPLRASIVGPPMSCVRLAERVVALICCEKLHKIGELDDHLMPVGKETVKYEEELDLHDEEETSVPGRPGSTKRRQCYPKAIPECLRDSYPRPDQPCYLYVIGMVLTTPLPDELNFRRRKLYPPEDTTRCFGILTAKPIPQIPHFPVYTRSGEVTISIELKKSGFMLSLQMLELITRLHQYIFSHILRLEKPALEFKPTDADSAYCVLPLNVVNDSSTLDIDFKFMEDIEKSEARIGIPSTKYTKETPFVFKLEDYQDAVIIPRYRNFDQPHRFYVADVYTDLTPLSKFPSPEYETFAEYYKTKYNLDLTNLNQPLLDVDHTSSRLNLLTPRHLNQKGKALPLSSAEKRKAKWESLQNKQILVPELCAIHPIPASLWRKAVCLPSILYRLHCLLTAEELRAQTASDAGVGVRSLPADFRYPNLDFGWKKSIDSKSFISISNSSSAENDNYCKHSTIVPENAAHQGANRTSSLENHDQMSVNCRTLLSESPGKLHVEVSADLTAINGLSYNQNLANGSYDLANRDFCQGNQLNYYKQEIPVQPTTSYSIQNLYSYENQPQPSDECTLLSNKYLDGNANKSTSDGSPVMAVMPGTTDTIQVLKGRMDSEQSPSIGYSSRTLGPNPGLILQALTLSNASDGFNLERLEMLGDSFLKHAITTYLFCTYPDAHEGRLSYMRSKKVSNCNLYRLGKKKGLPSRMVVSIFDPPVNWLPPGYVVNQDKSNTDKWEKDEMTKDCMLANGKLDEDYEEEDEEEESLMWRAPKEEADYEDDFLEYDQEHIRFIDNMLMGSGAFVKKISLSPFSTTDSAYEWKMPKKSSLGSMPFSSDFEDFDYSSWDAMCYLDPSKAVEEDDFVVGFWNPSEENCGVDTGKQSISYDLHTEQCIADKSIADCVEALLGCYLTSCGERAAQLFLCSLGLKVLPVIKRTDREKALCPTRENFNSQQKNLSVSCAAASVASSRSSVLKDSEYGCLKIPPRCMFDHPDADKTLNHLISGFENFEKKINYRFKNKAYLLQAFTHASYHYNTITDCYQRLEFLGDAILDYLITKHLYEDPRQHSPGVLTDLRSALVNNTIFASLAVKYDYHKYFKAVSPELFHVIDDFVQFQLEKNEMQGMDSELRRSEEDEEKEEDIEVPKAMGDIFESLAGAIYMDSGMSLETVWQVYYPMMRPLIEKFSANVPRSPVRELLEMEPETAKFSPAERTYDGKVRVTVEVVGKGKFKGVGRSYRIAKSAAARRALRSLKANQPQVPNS
# Numbers stand for hits; i = inactive.
SMILES,Dicer inh
COc1ccc(C2CC(=O)C3=C(C2)Nc2ccccc2NC3c2ccc(F)c(F)c2)cc1 (stereo unspecified),i
Cc1nc(N2C(=O)c3oc4ccccc4c(=O)c3C2c2cccs2)sc1C (stereo unspecified),i
NNC(=O)c1[nH]c2ccc([N+](=O)[O-])cc2c1-c1ccccc1,i
O=C1c2cccc3c(N4CCOCC4)ccc(c23)C(=O)N1CCO,i
COc1cc2nc(NC(C)=O)sc(=O)c2cc1OC,3.6
CCCc1c(O)nc(SCCC(=O)O)[nH]c1=O,i
CCc1n(CC)c2ccccc2[n+]1CC(O)COc1ccc(F)cc1 (stereo unspecified),5
Cc1ccc(C2Oc3ccccc3C3CC(c4ccncc4)=NN32)cc1 (stereo unspecified),i
CC1=C(C(=O)OC(C)C)C(c2ccc(C)cc2)n2c(nc3ccccc32)N1 (stereo unspecified),i
Cc1ccc2cc(NC(=O)c3cc(C)n(C)n3)ccc2n1,i
CCOC(=O)c1c(NC(=O)Nc2cc(OC)ccc2Cl)sc2c1CCN(C)C2,3.43
CC(C)C(=O)N(c1ccc2oc(=O)sc2c1)S(=O)(=O)c1ccc(Br)cc1,i
S=C(NC1CCCCC1)N1N=C2c3ccccc3CCC2C1c1cccs1 (stereo unspecified),i
CC(c1ccccc1)c1nnc(N)s1 (stereo unspecified),i
CC(O)CN1C(=O)c2cccc3cccc(c23)C1=O (stereo unspecified),3.25
COc1ccc(CCNc2ncnc3sc4c(c23)CCC(C)C4)cc1OC (stereo unspecified),i
COCCOC(=O)C1=C(C)Nc2nc3ccccc3n2C1c1cccc(O)c1 (stereo unspecified),i
O=C(Nc1ccc2c(c1)OCO2)c1cnn2c(C(F)(F)F)cc(-c3ccco3)nc12,i
CCc1sc(NC2=NS(=O)(=O)c3ccccc32)nc1-c1ccccc1,i
Cc1ccc(S(=O)(=O)NC(=O)NCc2csc3ccc(Cl)cc23)cc1,i
Brc1cccc(-c2nc3ccccc3[nH]2)c1,i
CCCCc1c(C)nc(SCc2c(F)cccc2Cl)[nH]c1=O,i
Oc1c(C(Nc2ccccn2)c2ccccc2Cl)ccc2cccnc12 (stereo unspecified),3.9
Cc1cccn2cc(-c3ccccc3Cl)nc12,i
CCOC(=O)/C(C#N)=C/N=C(N/N=C/c1ccc(Cl)cc1)SC,i
SMILES,Dicer inh
O=C1C2C(c3ccc(Cl)cc3)OC3(C(=O)c4ccccc4C3=O)C2C(=O)N1c1ccc(F)cc1F (stereo unspecified),6.12
CC(C#N)(Nc1ccc(Cl)cc1)c1ccccc1 (stereo unspecified),i
COC(=O)C1C(=O)CC(C)(O)C(C(=O)OC)C1c1ccc(O)c(OC)c1 (stereo unspecified),i
CC(C)(C)C(=O)CSc1nnc(-c2cnccn2)s1,i
CCOC(=O)CCCSc1nc(N)c2c3c(sc2n1)CCCC3,3.1
COc1ccc(N2C(=O)CC(Nc3ccc(O)cc3)C2=O)cc1 (stereo unspecified),i
COc1cc(C2=N/C(=C/C=C/c3ccccc3)C(=O)O2)cc(OC)c1OC,i
CCOC(=O)N1CCC(N2CCCC(C(=O)N3CCCC3)C2)CC1 (stereo unspecified),i
CCSC1=C(C#N)C(=O)NC(c2ccc(O)c(OC)c2)S1 (stereo unspecified),i
O=C(Cn1nc(-c2ccc(Cl)cc2)c2ccccc2c1=O)c1ccc(F)cc1,i
N#C/C(=C\c1ccc(OC(=O)c2cccs2)cc1)c1ccccn1,i
O=C1c2cccc3cccc(c23)C(=O)N1CCCCO,i
N=C(N)SCc1ccccc1Cl,i
CCC(CCC(=O)Nc1ccccn1)C(=O)O (stereo unspecified),i
COc1cc2ncnc(N3CC(C)OC(C)C3)c2cc1OC (stereo unspecified),i
[Cl-].[Cl][Pt].[NH2-].[NH2-].c1ccncc1,i
Cc1c(Cl)cccc1SCC(=O)O,i
COc1ccc(Br)cc1C1C(C(=O)OC(C)C)=C(C)Nc2nnnn21 (stereo unspecified),i
CNc1nc(SCC(=O)c2ccccc2)nc2sc3c(c12)CCCC3,i
COc1cccc(C2CC(=O)C3=C(C2)NC(C)=C(C(=O)OCCOC(C)C)C3c2ccc(C)s2)c1 (stereo unspecified),i
Cc1cc(Br)cnc1N=CNO,i
CCOC(=O)CNC(=O)c1ccccc1Cl,i
Cc1nn(-c2ccccc2)c2c1C(c1ccc(Cl)cc1)C(C#N)=C(N)O2 (stereo unspecified),i
CCCCCCCCC(=O)Nc1nc2c(s1)CCc1ccccc1-2,i
O=C(CN1C(=O)c2ccccc2S1(=O)=O)NC(c1ccccc1)c1ccccc1,i
SMILES,Dicer inh
Cc1ccc2oc3c(c(=O)c2c1)C(c1ccccc1F)N(c1ccccn1)C3=O (stereo unspecified),3.3
CCCc1[nH]nc2c1C(c1ccc(Cl)cc1)C(C#N)=C(N)O2 (stereo unspecified),i
C=CCNc1nc(-c2ccc(O)c(OC)c2)cs1,i
Cc1ccc(S(=O)(=O)NCC(Sc2nnc3nc(C)cc(C)n23)c2ccccc2)cc1 (stereo unspecified),3.51
Cc1ccc(C(=O)/C=C/Sc2ccccn2)cc1,i
O=C(Cn1ccc(C(F)(F)F)n1)Nc1cccc(C(F)(F)F)c1,i
CC(C)c1ccc(NC(=S)NNC(=O)NC(=O)c2csc([N+](=O)[O-])c2)cc1,4.7
Cc1cc(N/C=C2\C(=O)c3c(sc(C)c3C)N(C)S2(=O)=O)nc(C)n1,3.6
CCOc1cccc(=O)c2c(C)n(-c3ccc4c(c3)OCO4)c(C)c12,i
CCOC(=O)CC1=Nn2c(nnc2-c2cc(Cl)cc(Cl)c2)SC1,i
COc1cccc(C2=NN(S(C)(=O)=O)C(c3cn(-c4ccccc4)nc3-c3ccc(C)cc3)C2)c1 (stereo unspecified),i
Cc1ccnc(Nc2nc(-c3ccc(O)cc3)cs2)c1,i
Nc1ccc2nc(CCCc3nc4ccccc4s3)[nH]c2c1,i
C=CCOc1ccc(C2c3c(oc4ccc(F)cc4c3=O)C(=O)N2Cc2ccc3c(c2)OCO3)cc1 (stereo unspecified),i
COc1ccc(CCN2C(=O)C(C)SC2c2cccnc2)cc1 (stereo unspecified),4.16
Cc1cc(C)c2c(c1)-c1cc(C)nn1C(c1ccc3c(c1)OCO3)N2 (stereo unspecified),i
CCNC(=O)c1c(-c2ccccc2)noc1C,i
COc1cccc(=O)c2c(C)n(CC(=O)c3ccccc3)c(C)c12,3.2
COCCOC(=O)C1=C(C)NC2=C(C(=O)CC(C)(C)C2)C1c1coc2ccccc2c1=O (stereo unspecified),i
CCOC(=O)C(C)NC(=O)C1CCC(c2ccc(Cl)cc2)CC1 (stereo unspecified),i
Cc1c(-c2ccccc2)oc2ccccc2c1=O,i
FC(F)(F)c1cnc(N2CCN(Cc3c[nH]c4ccccc34)CC2)c(Cl)c1,i
Nc1ncc(C(=O)Nc2ccc(F)cc2F)c(C(F)(F)F)n1,i
Cc1nc(N(C)C)c(C#N)c(C)c1[N+](=O)[O-],i
COc1ccc(-c2nnc(SCc3ccc(F)cc3)o2)c(OC)c1,i

# Compound activity deposited in PubChem by Center for Chemical Genomics, University of Michigan.
